Data as given in ChEMBL document CHEMBL3433997, “St. Jude Leishmania screening dataset” (2016).

How the values were obtained:
Format in all cases: functional
[1] = target: Solute carrier family 2, facilitated glucose transporter member 1 (Homo sapiens) (UniProt P11166); experiment: ST_JUDE_LEISH: Cytotoxicity at 2uM final concentration against transgenic Leishmania Mexicana promastigotes LmGLUT1 that are glucose transport deficient and complemented with the human glucose transporter GLUT1. Activity is measured by DNA content using SYBR green in vitro
[2] = target: Hexose transporter 1 (Plasmodium falciparum) (UniProt O97467); experiment: ST_JUDE_LEISH: Cytotoxicity at 2uM final concentration against transgenic Leishmania Mexicana promastigotes LmPfHT that are glucose transport deficient and complemented with the Plasmodium falciparum hexose transporter. Activity is measured by DNA content using SYBR green in vitro
[3] = target: Glucose transporter (Leishmania mexicana) (UniProt O61059); experiment: ST_JUDE_LEISH: Cytotoxicity at 2uM final concentration against transgenic Leishmania Mexicana promastigotes LmGT2 that are glucose transport deficient and complemented with the L. Mexicana glucose transporter 2. Activity is measured by DNA content using SYBR green in vitro

Solute carrier family 2, facilitated glucose transporter member 1 (Homo sapiens), sequence (P11166 whole entry): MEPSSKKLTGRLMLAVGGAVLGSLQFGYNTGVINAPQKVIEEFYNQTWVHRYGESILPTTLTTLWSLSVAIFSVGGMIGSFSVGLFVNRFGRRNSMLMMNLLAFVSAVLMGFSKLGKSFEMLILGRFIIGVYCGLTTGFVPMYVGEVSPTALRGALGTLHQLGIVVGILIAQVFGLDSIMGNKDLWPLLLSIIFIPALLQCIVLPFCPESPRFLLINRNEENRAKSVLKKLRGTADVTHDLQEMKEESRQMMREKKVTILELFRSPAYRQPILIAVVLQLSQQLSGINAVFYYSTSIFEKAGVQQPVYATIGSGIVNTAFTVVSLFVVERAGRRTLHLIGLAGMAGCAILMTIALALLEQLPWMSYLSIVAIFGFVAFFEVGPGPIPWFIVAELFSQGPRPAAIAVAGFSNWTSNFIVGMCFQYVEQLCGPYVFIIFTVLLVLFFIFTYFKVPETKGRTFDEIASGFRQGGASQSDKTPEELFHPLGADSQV

| Structure (SMILES) | inhibition [1] [%] | inhibition [2] [%] | inhibition [3] [%] |
| --- | --- | --- | --- |
| CCCCc1ccc2[nH]c(NC(=O)OC)nc2c1 | 10.2 | 7.79 | 9.56 |
| CCNC(=O)N[C@@H]1CN[C@@H](C#Cc2cc3c(Nc4ccc(OCc5cccc(F)c5)c(Cl)c4)ncnc3s2)C1 | -0.84 | -1.15 | -0.46 |
| CCC(CO)NCC(O)Cn1c2ccc(Br)cc2c2cc(Br)ccc21 (stereo not drawn) | 1.9 | -0.92 | -1.57 |
| CC1(C)NC(N)=NC(=N)N1OCCSCCON1C(=N)N=C(N)NC1(C)C | -0.9 | 0.07 | -0.26 |
| COc1c(C2CCN(CCCCNC(=O)c3cccc(-c4ccc(C(F)(F)F)cc4)c3)CC2)ccc2c1CCCC2 | 2.51 | 1.75 | 11.1 |
| COc1ccc2nccc([C@@H](O)CN3CCC(NCCOc4ccccc4C(F)(F)F)CC3)c2c1 | 0.68 | 2.17 | 2.28 |
| COc1ccc(C(=O)N2CCC3(CC2)C(=O)N(CC(=O)NCC2CCCCC2)CN3c2ccccc2)c(OC)c1 | 5.13 | 7.03 | 3.99 |
| Fc1ccc2[nH]c(-c3ccc(-c4ccc(CN5CCN(CCN6CCOCC6)CC5)cc4)cc3)nc2c1 | 5.88 | 4.38 | 1.45 |
| CCN(CC)CCNC(=O)c1ccc(N/C=C2\C(=O)Nc3ccc(S(=O)(=O)Cc4c(Cl)cccc4Cl)cc32)cc1 | -0.98 | -0.63 | -1.08 |
| COc1cccc(C(=O)NC(NC(=S)Nc2ccc(OC)cc2[N+](=O)[O-])C(Cl)(Cl)Cl)c1 (stereo not drawn) | -1.36 | 0.44 | -2.26 |
| O=C(Nc1ccc(C(=O)OCC2CCCCC2)cc1)N[C@@H](Cc1ccc(O)cc1)C(=O)NC1CCN(Cc2ccc(O)cc2)C1 (stereo partly drawn) | 3.7 | 2.04 | 3.42 |
| COc1ccc2nccc([C@@H](O)CN3CCC(NC(=O)c4ccc5nc(-n6cccc6)sc5c4)CC3)c2c1 | 6.02 | 5.93 | 4.22 |
| O=C(Nc1ccccc1Br)N[C@@H]1CCN(c2ccnc3ccccc23)C1 | 4.02 | 5.95 | 3.01 |
| CC(CNC(=O)[C@H]1CNCCN1C(=O)CCCc1ccccc1)c1ccccc1 (stereo partly drawn) | 0.97 | -1.25 | -0.23 |
| Cc1cccc(-c2nc(Nc3ccncc3)c3cc(N(C)C)ccc3n2)n1 | 0.37 | -1.05 | -3.66 |
| O=C(Nc1ccc(Cl)cc1)c1ccc(CN2CCCN(Cc3cccc(O)c3)CC2)cc1 | 1.65 | 1.35 | 2.47 |
| CN1CCN(Cc2ccc(-c3cc4c(Nc5ccc(OCc6cccc(F)c6)c(Cl)c5)ncnc4s3)[nH]2)CC1 | 12.7 | 11.4 | 8.25 |
| CCCc1ccc(Nc2nc(C)cc(N(CC)CCCN3CCCCC3)n2)cc1 | -3.11 | -2.14 | 0.52 |
| COc1ccc(N2CCN(c3nc(N)c4cc(OC)c(OC)cc4n3)CC2C)cc1 (stereo not drawn) | 0.19 | 1.45 | -0.49 |
| NC(=O)c1sc(-n2cnc3ccc(C(=O)NCCN4CCOCC4)cc32)cc1OCc1ccccc1C(F)(F)F | 0.72 | -0.6 | -0.32 |
| COc1ccc(NC(=O)Nc2ccc(C)c(-c3ccc(C(=O)Nc4ccncc4)cc3)c2)cc1 | 1.53 | 1.45 | 0.71 |
| Oc1ccc(CCCNc2nc(NCc3ccccc3-c3ccccc3)nc(N3CCNCC3)n2)cc1 | -0.81 | -2.76 | 1.36 |
| COc1cccc(OC)c1CN1CCC(N(C)CCCCCCCCN2CCC(OC(=O)Nc3ccccc3-c3ccccc3)CC2)CC1 | 105 | 108 | 74.3 |
| CS(=O)(=O)c1cccc(-c2cnc3[nH]cc(-c4ccc(CCC(=O)O)cc4)c3c2)c1 | 0.77 | 1.38 | 0.31 |

| Structure (SMILES) | inhibition [1] [%] | inhibition [2] [%] | inhibition [3] [%] |
| --- | --- | --- | --- |
| CCOC(=O)C1=C(C)N=c2sc(=Cc3cc(Cl)ccc3O)c(=O)n2C1c1ccc2c(c1)OCO2 (stereo not drawn) | 0.16 | 0.7 | 1.37 |
| COc1ccc(C(=O)Nc2cc(Br)c3c(c2)CNCC3)cc1C(F)(F)F | 4.52 | 1.74 | 1.37 |
| COc1ccc(CCNCCCCCCNCCc2cccc([N+](=O)[O-])c2)cc1OC | 0.45 | 1.78 | 3.28 |
| Cc1ccccc1C(O)CNc1ccnc(Nc2cccc(C#N)c2)n1 (stereo not drawn) | 3.5 | 4.38 | 0.24 |
| CCCCCCCN1CC[C@@H](CCCc2ccnc3ccc(OCCN4CCOCC4)cc23)[C@@H](CC)C1 | 10.6 | 7.56 | 9.34 |
| O=C(Nc1cn(-c2ccc(OCc3cccc(F)c3)c(Cl)c2)c2ncncc12)c1ccncc1 | 1.53 | 1.05 | 2.96 |
| O=C(Nc1cc(C(F)(F)F)ccc1N1CCOCC1)C(Cl)(Cl)Cl | 10.4 | 9.77 | 9.48 |
| COc1ccc(CN(C)Cc2ccc(NC(=O)c3cccc4c(=O)c5cccc(C)c5[nH]c34)cc2)cc1OC | 4.59 | 11.6 | 0.44 |
| COc1ccc(-c2nc(NC(=O)CS(=O)(=O)c3ccc(C)cc3)sc2C)cc1 | 8.39 | 6.4 | 0.17 |
| CCc1nc2nc(C)cc(Nc3cc(C)cc(C)c3)n2n1 | 3.06 | 2.04 | 3.36 |
| CC[C@H](C)[C@@H](C(=O)N1CCOCC1)N1CC[C@H](NS(=O)(=O)CC(C)(C)c2ccc(Cl)cc2)C1=O | 0.22 | 0.79 | -1.13 |
| CC(C)(C)OC(=O)N1CCC(C2CCN(C(=O)OC(C)(C)C)CC2)CC1 | -2.91 | -1.6 | -1.48 |
| Cc1cccc(C(=O)Nc2ccnc(N3CCC(N(C)Cc4ccccc4)CC3)c2)c1 | -1.46 | -0.98 | -0.83 |
| COc1cc(N)cc2sc(N)nc12 | -1.04 | 0.54 | 0.08 |
| CCC(C)CN1C(=O)C(c2ccccc2)(c2ccccc2)N=C1N (stereo not drawn) | 2.09 | 2.72 | 2.04 |
| Cc1ccc(O)c(Nc2c3c(c(C#N)c4nc5ccccc5n24)CCC3)c1 | 2.48 | 1.2 | -0.54 |
| Cn1cnc2c(Nc3ccncc3)nc(-c3ccc4c(c3)OCO4)nc21 | 8.06 | 6.78 | 3.95 |
| COc1cc2nc(NCCc3ccccc3)nc(NCc3nccs3)c2cc1OC | 1.89 | 2.47 | 0.04 |
| Cc1c(Br)cc2nc(-c3ccc(C(=O)NC4CCN(Cc5ccccc5)CC4)cc3)[nH]c2c1C | 1.63 | 1.85 | 0.51 |
| Nc1nc(N)c2c(Sc3ccccc3)cccc2n1 | 3.38 | 3.48 | 2.7 |
| CCCCNc1nc(NCCCC)c2c(C)c(Cc3ccccc3)c(NCCCC)nc2n1 | 39.8 | 43.6 | 12.3 |
| CC1(C)NC(N)=NC(=N)N1OCCc1cccc2ccccc12 | 2.21 | 10.7 | 4.71 |
| Cc1nc2ccccc2n1C1CC2CCC(C1)N2CCCC1(c2ccccc2)CCN(C(=O)OCc2ccccc2)CC1 (stereo not drawn) | 3.25 | 0.85 | 2.57 |
| Cc1ccc(NC(=O)N2CCN(CCCCCNC(=O)/C=C/c3ccc(Cl)c(Cl)c3)CC2)cc1C | 8.95 | 7.71 | 6.33 |

| Structure (SMILES) | inhibition [1] [%] | inhibition [2] [%] | inhibition [3] [%] |
| --- | --- | --- | --- |
| O=C(CSc1nc2ccccc2c(=O)n1C1CC1)Nc1cc(C(F)(F)F)ccc1Cl | -0.03 | -2.91 | 2.43 |
| CCOc1cc(CNCCCCCCNCc2cc(OCC)c(OCC)c3ccccc23)c2ccccc2c1OCC | 58.6 | 12.1 | 103 |
| O=C(/C=C/c1ccc(-c2nc3cc(F)c(F)cc3[nH]2)cc1)NCc1ccc(Cl)c(Cl)c1 | 4.53 | 4.32 | 1.96 |
| CC(C)c1ccc(-c2noc(SCC(=O)N(C)c3ccc(F)cc3)n2)cc1 | -1.33 | 0.23 | -0.55 |
| CCCC(=O)Nc1ccc(OCCCCN(CC(C)(C)C)c2ccc(C#N)c(C(F)(F)F)c2)cc1 | 1.48 | 1.02 | 0.8 |
| CC(Cc1ccc(NC(=O)c2ccc(CC(C)NCc3ccc(Cl)c(Cl)c3)cc2)cc1)NCCc1cccc(Cl)c1 (stereo not drawn) | 1.59 | -0.71 | -0.17 |
| Cc1cc(N2CCCC2)nc(Nc2ccc(NC(=O)C3CCCC3)cc2)n1 | -0.76 | 1.16 | 0.83 |
| COc1ccc(C2C(C(=O)OC3CCCCC3)=C(C)NC3=C2C(=O)CCC3)cc1Br (stereo not drawn) | 0.38 | -0.1 | 1.36 |
| COc1ccc(CCN(Cc2cccs2)C(=O)c2cc3sccc3n2C)cc1OC | 0.3 | 0.45 | 0.18 |
| Nc1cccc(CNCc2ccc(-c3ccc(-c4nc5cc(F)ccc5[nH]4)s3)cc2)c1 | -2.38 | 0.25 | -1.11 |
| COC(=O)CC[C@H](NC(=O)[C@H](C)NC(=O)OC(C)(C)C)C(=O)OC | 4.67 | 0.48 | 0.89 |
| O=C(Cc1cccc(Cl)c1)Nc1cccc(-c2c[nH]c3nc(Nc4cccc(OCc5ccccc5)c4)ncc23)c1 | 6.67 | 6.61 | 5.74 |
| Cc1cccc(CN2CCC(C(=O)Nc3ccc(-c4nc5ccccc5[nH]4)cc3)CC2)n1 | 2.6 | 2.69 | 3.71 |
| Cc1ccc(C(=O)Cn2nc(-c3ccc(C)c(S(=O)(=O)N4CCCC4)c3)ccc2=O)cc1 | 1.61 | 0.61 | 2.62 |
| Cc1cnc(CN(Cc2ccc(-c3ccc(CNCCc4ccc(S(C)(=O)=O)cc4)cn3)cc2)C(=O)c2ccc([N+](=O)[O-])c(C)c2)cn1 | 1.89 | 3.15 | 1.98 |
| CC(Cc1ccc(OCC(=O)NCC2CCN(CCc3cccc(Cl)c3)CC2)cc1)NCCc1cccc(Cl)c1 (stereo not drawn) | 3.07 | 4.09 | 1.92 |
| COc1cc2nc(N3CCC(CCCC4CCNCC4)CC3)nc(NCc3ccccn3)c2cc1OC | 73.5 | 68.6 | 57.1 |
| COc1ccc2c(OC)c(CNCCCCCCNCc3ccc4cc(OC)ccc4c3OC)ccc2c1 | 106 | 107 | 107 |
| CC(C)(C)c1ccc(CNC(=O)c2ccc(-c3nc4ccc(Cl)cc4[nH]3)cc2)cc1 | 1.67 | 1.77 | 1.63 |
| Cc1[nH]c(C)c(-c2ccc(CCc3ccc(C(F)(F)F)cc3)nc2)c(=O)c1Cl | 2.59 | 3.29 | 0.56 |
| CCCCCCC(C)c1cc(O)c2c(c1)OC(=O)CC2(CC)c1ccccn1 (stereo not drawn) | 1.55 | 3.13 | 1.77 |
| COc1cc(Cc2cnc(N)nc2N)cc(OCCCCC2SC(=O)NC2=O)c1Br (stereo not drawn) | 6.08 | 4.54 | 5.43 |
| CC1CCCN(S(=O)(=O)c2cc(Br)cc3c2N(C(=O)C2CC2)CC3)C1 (stereo not drawn) | 2.64 | 2.33 | 1.02 |
